High-throughput results deposited in PubChem by National Center for Advancing Translational Sciences (NCATS).
PTHR1 agonist: agonists of human PTHR1 parathyroid hormone receptor | 0.075% of 410,000 active | Q03431 | HEK293 GP2 PTHR1 cells, GloSensor cAMP luminescence, 1 h | Potency, µM (titrated, usually from 115 µM), for inactives: at the highest dose activation, most hits filed as activators; also: potency is read from the fitted curve at half-maximal effect; nearly all actives have a fitted effect of over 55% in size
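HEK-293-derived GP2 cells expressing PTHR1 and a GloSensor cAMP reporter, 3,000/well, plated overnight, given luciferin plus IBMX (each 0.5 mM as added) for 1 h at 37 °C, then compound for 1 h at 37 °C. Luminescence was read after 15 min at room temperature.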
mIDH1 inhibitor: inhibitors of human mutant IDH1 R132H; Potency, µM (series often up to 76.6 µM), for the others: at the highest dose activity change, negative = inhibition, actives largely listed as inhibitors; AID 602179; O75874; 0.093% of 390,000 active; IDH1-R132H enzyme, NADPH consumption, diaphorase/resazurin fluorescence; also: potency is read from the fitted curve at half-maximal effect; % is scaled to controls: 0 for no effect and ±100 for the full control effect; nearly all actives have a fitted effect of over 65% in size
Target sequence (O75874 whole entry R132H, stated change not applied): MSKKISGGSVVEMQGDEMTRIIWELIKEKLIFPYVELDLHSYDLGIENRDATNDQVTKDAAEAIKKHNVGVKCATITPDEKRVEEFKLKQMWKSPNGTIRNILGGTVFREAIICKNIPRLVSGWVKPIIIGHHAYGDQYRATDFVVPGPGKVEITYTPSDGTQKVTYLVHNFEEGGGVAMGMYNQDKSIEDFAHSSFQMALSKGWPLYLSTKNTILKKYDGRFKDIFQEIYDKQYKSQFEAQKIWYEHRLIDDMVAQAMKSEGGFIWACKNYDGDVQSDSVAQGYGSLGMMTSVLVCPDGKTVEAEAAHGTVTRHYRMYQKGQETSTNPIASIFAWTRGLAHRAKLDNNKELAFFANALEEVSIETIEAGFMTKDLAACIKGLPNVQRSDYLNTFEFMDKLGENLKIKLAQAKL
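IDH1-R132H (0.5 ug/mL) preincubated 30 min with compound, then NADPH (0.016 mM) and alpha-KG (2 mM) added; 80 min at RT, pH 7.5. Remaining NADPH coupled via diaphorase/resazurin to fluorescence (540/590 nm); concentration-response curves normalized to no-enzyme control.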
HEK293 tox: cytotoxic in the GLP-1 receptor inverse agonist counter-screen; AID 624418; Potency, µM (doses to about 38.3 µM), without a hit: top-dose activity change, negative = inhibition, actives largely listed as inhibitors; 0.13% of 410,000 active; HEK293 cAMP-luciferase reporter cells, luminescence, 24 h;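 also: loss of luciferase light is scored as toxicity; potency is read from the fitted curve at half-maximal effect; % is scaled to controls: 0 for no effect and ±100 for the full control effect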
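A 23 nL compound transfer followed 12 hours of cell culture at 37 deg C; exposure then lasted 24 hr. Luciferase assay detection reagent was dispensed and plates read for luminescence after a 12 min room-temperature wait.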
LDHA inh: blocks human lactate dehydrogenase A | P00338 | purified LDHA, NADH/diaphorase-resazurin fluorescence; active compounds read low | activity change, % (values are at about 110 or 230 µM) | 0.15% of 480,000 active | AID 1347041; in the data active = activity change below about -30%; inconclusive = mostly about -25% to -30%;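 also: plate controls were DMSO wells for no effect and wells without enzyme for full effect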
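Remaining NADH was detected by diaphorase (0.133 mg/mL) converting 37 µM resazurin to fluorescent resorufin, read at 0 and 20 minutes. The preceding 5-minute room-temperature reaction used 2 nM LDHA, 0.2 mM sodium pyruvate and 0.06 mM NADH at pH 7.4.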
GLP-1R agonist: activates the human GLP-1 receptor; HEK293 GLP-1R CRE-luciferase, luminescence, 4-6 h; cells express a hypersensitive GLP-1R form; Potency, µM (top dose mostly 45.6 µM), for the others: top-dose activation, actives largely listed as activators; 0.007% of 380,000 active; AID 624172; also: potency is read from the fitted curve at half-maximal effect; % of control where 0% means no effect
GLP1R inv ag: inverse agonists of human GLP-1 receptor. P43220. HEK293 GLP-1R CRE-luciferase, luminescence, 24 h; GLP-1R form is constitutively active. Potency, µM (titrated, usually from 38.3 µM), for inactives: at the top dose activity change, negative = inhibition, usual class: inhibitors. 1.6% of 410,000 active. AID 624417; also: potency is read from the fitted curve at half-maximal effect; % is scaled to controls: 0 for no effect and ±100 for the full control effect; nearly all actives have a fitted effect of over 55% in size
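Using stably transfected HEK293 (constitutively active GLP-1R, cAMP-luciferase reporter), compounds were incubated 24 hr and luciferase measured by luminescence.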
* = called active by the depositor; i = inactive; ? = inconclusive; / = no result shown; [ ] = dose if it differs, or a comment. Only some compounds are listed: those with a hit (about 1.7% of all), similar ones and a draw of the others. Unless noted, calls follow the shape of the dose curve; as a rule, active = well fitted curve in the direction sought with a large enough effect; inconclusive = small, poorly fitted or top-dose-only effect, or another doubt; inactive = no such curve, though single readings can be large; an effect the other way counts as inactive or inconclusive.

SMILES	PTHR1 agonist	mIDH1 inhibitor	HEK293 tox	LDHA inh	GLP-1R agonist	GLP1R inv ag
Cn1cc(/C=N/n2cnc3scc(-c4ccccc4)c3c2=O)c2ccccc21	-5%	3%	?	-5	-8%	5µM*
O=C(CN1CCN(C(=O)Cc2n[nH]c(=O)c3ccccc23)CC1)NC1CC1	/	/	/	-9	/	/
C=CCn1cccc(/C=C/C(=O)c2ccc(C(C)(C)C)cc2)c1=S	-29%	-7%	?	-5	-21%	13µM*
CC1CCC(C(C)C)C(OC(=O)Cn2c(-c3ccccc3)[n+](C)c3ccccc32)C1 (centres undefined)	-32%	8%	8.9µM*	-4	-3%	?
O=C1NC(=O)N(Cc2ccc(F)cc2)C(=O)/C1=C/c1cccs1	-26%	0%	-6%[0.307 µM]	-8	-17%	-19%[0.307 µM]
CC(C)c1ccc(C(c2c(O)c3ccccc3oc2=O)c2c(O)c3ccccc3oc2=O)cc1	-32%	-12%	-22%	-6	-10%	?
Cc1ccccc1OP(N)(=O)Oc1ccccc1C	13%	5%	-9%	-14	2%	-29%
Cc1ccc(-n2sc3ccccc3c2=O)cc1	-29%	5%	10µM*	-35*	-3%	?
Cc1ccc(CNCCc2c[nH]c3ccccc23)cc1	/	/	/	3	/	/
CCOP(=O)(OCC)C(NC(=O)Nc1ccc(Cl)c(Cl)c1)c1ccccc1 (centres undefined)	-12%	-4%	-9%	-1	1%	8.9µM*
CCOC(=O)C1(c2ccccc2)CCN(CCC(=O)Nc2ccc(OC)cc2)CC1	-17%	2%	-22%	-1	12%	?
COCCNC(=O)Cn1cc(C(=O)c2ccccc2)c2ccccc21	/	/	/	15	/	/
NC1(C(=O)O)CCCc2ccc(N(CCCl)CCCl)cc21 (centres undefined)	i	-12%	-25%	-2	8%	-25%
COC(=O)C1=C(c2ccc(-c3ccccc3)c(F)c2)C[C@@H]2CC[C@H]1N2C(=O)N1CCC(O)CC1	-22%	20%	-42%	-11	-5%	13µM*
COc1cccc(C2SCC(=O)Nc3c2c(C)nn3C)c1OCc1ccccc1C (centres undefined)	/	/	/	1	/	/
O=c1c2ccccc2sn1-c1ccc(Cl)cc1	-52%	7%	-7%	-52*	-3%	?
CN(C)CC(C(=O)Cc1ccccc1)c1ccccc1 (centres undefined)	-26%	1%	?	-1	-8%	5µM*
CCCOc1ccccc1CCN	/	/	/	-2	/	/
CCCCCN1C(=O)c2cc(OC)ccc2[C@@]2(C(=O)OCC)Cc3cc(OC)ccc3[C@@H]12	-52%	/	?	0	-13%	7.1µM*
COC(=O)C1=C(c2ccc(-c3ccccc3)c(F)c2)C[C@@H]2CC[C@H]1N2C(=O)N1CCCCC1	-48%	6%	2%	1	6%	11µM*
COc1ccc(CCNCc2ccc(Br)cc2)cc1	/	/	/	11	/	/
C[C@]12CC[C@H](O)C[C@H]1CC[C@@H]1[C@@H]2C[C@@H](O)[C@]2(C)[C@@H](C3=CC(=O)OC3)CC[C@]12O	-40%	15%	3%	-2	-11%	?
CCOC(=O)C1(c2ccccc2)CCN(CC(=O)Nc2ccc(C)cc2)CC1	-8%	-1%	-10%	-2	15%	8.9µM*
CCOC(=O)c1c(C)n(C2CCCC2)c2ccc(O)cc12	/	/	/	-5	/	/
CCOC(=O)C1=C(C)OC(N)=C(C(=O)OC(C)C)C12C(=O)Nc1ccc(Br)cc12 (centres undefined)	/	/	/	-4	/	/
SMILES	PTHR1 agonist	mIDH1 inhibitor	HEK293 tox	LDHA inh	GLP-1R agonist	GLP1R inv ag
COC(=O)c1ccc(CBr)cc1	/	/	/	-2	/	/
CN1CCN(c2ccc(Nc3ccnc4cc(Cl)ccc34)cc2)CC1	1%	0%	3.5µM*	-4	-2%	2µM*
C[C@H](CO)N1C[C@H](C)[C@@H](CN(C)S(=O)(=O)c2cccs2)Oc2ccc(NC(=O)Nc3ccc(C(F)(F)F)cc3)cc2C1=O	i	3%	?	0	-1%	8.9µM*
CCN(CC)C(=O)c1ccc(NC(=O)c2cc(-c3ccco3)nc3ccccc23)cc1	/	/	/	18	/	/
COc1cc(/C=C2\C(=O)NC(=O)N(c3ccccc3)C2=O)cc(OC)c1O	i	-3%	3%	53	0%	40%
COc1ccccc1N1C(=O)NC(=O)/C(=C/c2ccc3c(c2)Cc2ccccc2-3)C1=O	-40%	-9%	-4%	-33*	5%	26%
CC[C@@]1(O)C(=O)OCc2c1cc1n(c2=O)Cc2cc3c(N)cccc3nc2-1	45µM*	9%	?	16	-24%	-77%
Cc1ccccc1-n1c(/C=C/c2ccc(N(C)C)cc2)nc2ccccc2c1=O	i	-10%	i	2	/	8.9µM*
CCN(CCCl)c1cc(CN(C)C)cc(NC(=O)c2ccc(C(=O)Nc3cc(CN(C)C)cc(N(CC)CCCl)c3)cc2)c1	i	0%	2.8µM*	5	-9%	?
CC(C)c1cc(C(=O)OCC(=O)NC(=O)NCc2ccco2)c(O)c(C(C)C)c1	i	5%	?	3	5%	3.5µM*
CC(=O)OC1(C)CCC2C3CCC4CC(=O)CCC4(C)C3CCC21C (centres undefined)	/	/	/	12	/	/
CCCCN1CCC(O)(c2ccccc2)C(C(=O)c2ccccc2)C1 (centres undefined)	-1%[57.5 µM]	2%	1%	-2	-6%	10%
CCOC(=O)[C@]12Cc3ccc(C)cc3[C@H]1N(C1CCCCC1)C(=O)c1cc(OC)ccc12	-96%	/	11µM*	2	-12%	?
OC1C2(c3ccccc3)CN3CN(C2)CC1(c1ccccc1)C3 (centres undefined)	/	/	/	-2	/	/
CC(C)(C)c1ccc(C(=O)C2CCCN(C3CCC3)C2)cc1 (centres undefined)	i	4%	-9%	-9	26%	10µM*
O=C1CSC(c2ccccc2OC2CCCC2)c2cn[nH]c2N1 (centres undefined)	/	/	/	0	/	/
COc1cc(C2SCC(=O)Nc3[nH]ncc32)ccc1OC(C)C (centres undefined)	/	/	/	2	/	/
Cc1cccc(OP(N)(=O)Oc2cccc(C)c2C)c1C	-25%	0%	-4%	-1	6%	11µM*
Cc1ccc(/C=C/c2nc3ccccc3c(=O)n2-c2ccccc2)s1	/	/	/	12	/	/
c1cc2c(cc1C1CCCCC1)c1c3n2CCCNC3CCC1 (centres undefined)	-14%[57.5 µM]	9%	?	0	-22%	4µM*
